Screening results deposited in PubChem by Buhrlage Lab, Dana-Farber Cancer Institute and Novartis Institutes for BioMedical Research (Cambridge, Mass).
USP17 inh: inhibitors of human USP17 deubiquitinase; Ubiquitin carboxyl-terminal hydrolase 17-like protein 5 (Homo sapiens), A8MUK1; purified USP17, Ub-rhodamine cleavage fluorescence, 3 h; inhibition, % at 50 µM; 6.5% of 47,000 active; AID 1645855, 2021
USP8 inh: inhibitors of human USP8 deubiquitinase; 4.2% of 47,000 active; inhibition, % at 20 µM; purified USP8, Ub-rhodamine cleavage fluorescence, 30 min; Ubiquitin carboxyl-terminal hydrolase 8 (Homo sapiens), P40818
USP30 block: inhibitors of human USP30 deubiquitinase. Ubiquitin carboxyl-terminal hydrolase 30 (Homo sapiens), Q70CQ3. purified USP30, Ub-rhodamine cleavage fluorescence. inhibition, % at 25 µM. 5.3% of 47,000 active
USP28 block: inhibitors of human USP28 deubiquitinase | Ubiquitin carboxyl-terminal hydrolase 28 (Homo sapiens), Q96RU2 | AID 1645857, 2021 | 3% of 47,000 active | purified USP28, Ub-rhodamine cleavage fluorescence, 30 min | inhibition, % at 25 µM
Target sequence (Q96RU2 whole entry, looked up): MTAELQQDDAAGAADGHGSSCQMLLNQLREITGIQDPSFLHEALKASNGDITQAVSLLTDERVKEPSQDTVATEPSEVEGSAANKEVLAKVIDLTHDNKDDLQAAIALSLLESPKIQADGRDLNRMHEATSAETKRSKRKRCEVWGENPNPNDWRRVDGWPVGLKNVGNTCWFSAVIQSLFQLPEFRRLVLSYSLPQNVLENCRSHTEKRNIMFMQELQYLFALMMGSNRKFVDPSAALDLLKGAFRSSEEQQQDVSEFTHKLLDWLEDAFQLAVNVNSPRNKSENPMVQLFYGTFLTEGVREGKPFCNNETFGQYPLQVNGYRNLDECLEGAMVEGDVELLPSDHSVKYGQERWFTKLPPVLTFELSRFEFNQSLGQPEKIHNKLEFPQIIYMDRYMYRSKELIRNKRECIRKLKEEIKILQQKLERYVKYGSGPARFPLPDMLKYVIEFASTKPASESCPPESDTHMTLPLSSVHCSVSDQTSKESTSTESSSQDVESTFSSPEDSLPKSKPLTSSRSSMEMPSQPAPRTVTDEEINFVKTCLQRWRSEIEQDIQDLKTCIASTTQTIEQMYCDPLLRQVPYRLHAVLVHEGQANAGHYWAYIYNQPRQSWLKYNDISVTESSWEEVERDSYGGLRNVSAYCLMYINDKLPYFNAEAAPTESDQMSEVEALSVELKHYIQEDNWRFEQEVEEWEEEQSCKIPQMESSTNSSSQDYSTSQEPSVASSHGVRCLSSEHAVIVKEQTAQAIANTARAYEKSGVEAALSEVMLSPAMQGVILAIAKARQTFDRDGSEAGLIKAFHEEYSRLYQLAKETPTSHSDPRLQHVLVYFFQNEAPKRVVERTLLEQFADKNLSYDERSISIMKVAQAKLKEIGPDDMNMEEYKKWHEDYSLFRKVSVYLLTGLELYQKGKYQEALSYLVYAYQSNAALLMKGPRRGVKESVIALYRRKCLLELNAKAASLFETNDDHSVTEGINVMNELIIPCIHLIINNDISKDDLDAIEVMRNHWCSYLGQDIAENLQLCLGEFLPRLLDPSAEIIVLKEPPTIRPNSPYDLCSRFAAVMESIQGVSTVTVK
Each line names hits and unclear results; the compound was inactive in the other large screens. In the library only some 13% were active in any assay of this set; here they are far more common. Rule as the data show it: active = inhibition above about 30%; inactive = the rest.

CCC(C)NC(=O)c1nc(-c2ccc3c(c2)OCC(=O)N3C)no1 (stereo unspecified)	none
O=C(NCc1ccccn1)c1cccc(C2CCCN(C(=O)Nc3ccccc3)C2)c1 (stereo unspecified)	none
COc1ccc(NC(=O)c2nnn(-c3ccccc3)c2C)cc1Cl	none
CCc1ccccc1N(C)C(=O)c1cc2c(=O)n(CC)c3ccccc3n2n1	none
Cc1ccc(-c2[nH]c3ccccc3c2C2c3ccccc3C(=O)N2CC(=O)O)cc1 (stereo unspecified)	USP8 inh 61
O=C(/C=C/c1ccc(-c2ccc(Br)cc2)o1)Nc1cccc2cccnc12	none
COc1ccc(S(=O)(=O)N2CCc3ccccc32)cc1C(=O)Nc1ccc2c(c1)NC(=O)C(C)O2 (stereo unspecified)	USP8 inh 71
COc1ccc(/C=C(/C#N)c2c[nH]c3ccccc23)cc1	none
COc1ccc(CNC(=O)CC(c2cccc(F)c2)n2cccc2)cc1 (stereo unspecified)	USP30 block 35
Cc1cccc(Nc2cc(C3CCN(C(=O)c4ccn[nH]4)CC3)ccn2)n1	none
CN(c1cccc(Cl)c1)S(=O)(=O)c1cccc(C(=O)OCc2cc(=O)n3cc(Br)ccc3n2)c1	none
O=C(Cn1cc(C(=O)c2ccccc2)c(=O)c2cc(F)ccc21)Nc1ccc2c(c1)OCO2	USP8 inh 59
CC(=O)c1cccc(NC(=O)c2ccc(=O)n(Cc3ccc(F)cc3)c2)c1	none
Cc1nn(C)c2c1[C@@H](c1ccc(F)c(Br)c1)[C@H](NC(=O)c1ccccc1)C(=O)N2	USP28 block 71
COc1ccc(OC)c(Nc2nc(-c3ccc(Cl)cc3)c(C)s2)c1	USP8 inh 42.1
CC(C)=CCC[C@@](C)(O)[C@H]1CC[C@]2(C)[C@@H]1CC[C@@H]1[C@@]3(C)CCC(=O)C(C)(C)[C@@H]3CC[C@]12C	none
Cc1nc(N2CCCCC2)ncc1C(=O)Nc1ccccc1F	none
O=C(NCc1cccc(Cl)c1)c1ccc2c(c1)SC1=NS(=O)(=O)CCN12	none
NC(=O)c1nc(-c2cccc(F)c2)nc2c1[nH]c(=O)n2C1CCCCC1	USP17 inh 51.4
Cc1ccc(OCC(=O)Nc2ccc3c(c2)Sc2ncccc2C(=O)N3C)cc1	none
CC(C)CCNC(=O)CSc1nc(-c2cccc(Cl)c2)nc2cc(=O)[nH]n12	USP17 inh 42
Cc1cccc(C(C)C)c1NC(=O)COC(=O)c1cc2ccccc2oc1=O	none
COC(=O)CN1c2ccccc2NC2=C(C(=O)CC(C)(C)C2)C1c1cccs1 (stereo unspecified)	USP30 block 30.9
COc1ccc(CCNC(=O)c2cnn(-c3ccc([N+](=O)[O-])cc3)c2C2CCNCC2)c(OC)c1	USP30 block 34.0
Cc1cccc(OCc2cc(-c3ccccc3)no2)c1C	USP28 block 48
COc1cccc(C(CC(=O)NCc2ccccc2OC)n2cccc2)c1 (stereo unspecified)	none
COc1ccc(-c2nc(-c3ccc4oc(C)nc4c3)no2)c(OC)c1	none
COc1cccc(N2CCN(C(=O)CCc3nc4c(C)nn(-c5ccccc5)c4n(C)c3=O)CC2)c1	none
O=C(C1CCCN(S(=O)(=O)Cc2ccccc2)C1)N1CCC(Cc2ccccc2)CC1 (stereo unspecified)	USP30 block 31
O=C(NCCN1CCOCC1)c1cc(-c2cn(-c3ccccc3)cn2)n2ccccc12	none
CC(=O)NCCc1ccc(-c2csc(-c3ccccn3)n2)cc1	none
O=C(OCCn1nc(C(=O)O)c2ccccc2c1=O)c1ccccc1	none
COc1ccc(CN2CCC3(CC2)Nc2cc(Cl)ccc2C2=NCCN23)cc1CO	none
CCC(=O)N1CCc2cc(C(=O)Nc3ccccc3OC)ccc21	USP28 block 43.3
COc1ccc2[nH]c3c(c2c1)CCN1C(=O)N(c2ccccc2C(=O)NCCc2ccccc2)C(=O)[C@]31C	none
Cc1c(-c2ccccc2)nn2c1NC(=O)CC2C(=O)Nc1ccc2c(c1)OCO2 (stereo unspecified)	USP17 inh 47
COc1cccc(-c2cc(CNC(=O)COc3ccc(F)cc3)no2)c1	USP30 block 35
Cc1ccc(CNC(=O)[C@@H](NC(=O)C2CCN(C(=O)[C@@H](N)Cc3ccccc3)CC2)C(C)C)cc1	USP30 block 30
Cc1noc(C)c1CN1CCC(C2CCCCCN2C(=O)C2CC2)CC1 (stereo unspecified)	none
O=C(NCc1ccncc1)c1nc(-c2ccccn2)no1	none
O=C(Nc1cccc(-c2nc3ccccc3[nH]2)c1)c1cc2ccccc2oc1=O	USP17 inh 59.5, USP30 block 37.2
